Screening data: PubChem, National Center for Advancing Translational Sciences (NCATS)
Pf growth 96h: P. falciparum growth inhibition at 96 hour, primary screen for plastid delayed-death inhibitors | P. falciparum luciferase reporter growth, 96 h | Potency, µM (series often up to 28.7 µM), inactives show at the highest dose activity change, negative = inhibition, most hits filed as inhibitors | hit rate 6.9% among 320,000; also: potency is read from the fitted curve at half-maximal effect
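P. falciparum expressing integrated firefly luciferase grown in erythrocytes (2% hematocrit, 0.05% parasitemia final) with compounds for 96 hours at 37 C, 5% CO2. Growth inhibition read as loss of luminescence after adding luciferase detection reagent.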
Pf growth 48h: inhibits P. falciparum growth in the first generation, 48 h | P. falciparum luciferase growth in erythrocytes, 48 h | Potency, µM (titrated, usually from 28.7 µM), without a hit: at the top dose activity change, negative = inhibition, hits mostly inhibitors | hit rate 5.9% among 310,000 | AID 504832; also: potency is read from the fitted curve at half-maximal effect
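Cell-based growth assay: transgenic P. falciparum expressing firefly luciferase, cultured in red cells within RPMI 1640 containing 0.5% w/v Albumax, 24 mM bicarbonate and gentamycin. A drop in luciferase activity indicates inhibition.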
HCV inhibitor: blocks hepatitis C virus | Huh7.5.1 HCVcc-Cre infection, luciferase reporter, 44 h | Potency, µM (series often up to 41.8 µM), without a hit: at the highest dose activity change, negative = inhibition, usual class: inhibitors | hit rate 3.4% among 340,000; also: potency is read from the fitted curve at half-maximal effect
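Cells seeded at 1,000/well and cultured 4 h, then compounds added followed by HCVcc-Cre virus (~0.5 moi). After 44 h further culture, luciferase substrate was added, plates held 15 min at room temperature, and luminescence read for 15 sec.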
HCMV antiviral: inhibitors of human cytomegalovirus; HFF cells, HCMV-luciferase reporter, 72 h; stronger effect = lower value; activity change, negative = inhibition, % at 57.5 µM; hit rate 4.5% among 410,000; in the data active = activity change below about -60%; inconclusive = no clear call, values can overlap the other calls; inactive = above about -39%
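HFF cells seeded 16 h at 37C, treated with compounds, infected with luciferase-reporter HCMV at MOI 1 PFU/cell; luciferase read at 72 h post infection, normalized to buffer-only and Salinomycin controls.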
The depositor's hits bear a star; i = inactive; ? = inconclusive; . = not tested or not shown; [ ] = dose if it differs, or a comment. A selection: hits, their analogues and other compounds. The true share with any hit is near 13%. Unless noted, calls follow the shape of the dose curve; as a rule, active = well fitted inhibition curve with a large enough effect; inconclusive = small, poorly fitted or top-dose-only effect, or another doubt; inactive = no such curve, though single readings can be large or run the other way. % is scaled to controls: 0 for no effect and ±100 for the full control effect.

SMILES	Pf growth 96h	Pf growth 48h	HCV inhibitor	HCMV antiviral
COc1ccc(Nc2nc(-c3sc(C)nc3C)cs2)c(OC)c1	?	-8%	?	-15
Oc1ccccc1C=NNC(=S)NN=Cc1ccccc1O	.	.	-20%	?
CCC(C(=O)Nc1ccc(N2CCOCC2)c(S(=O)(=O)Nc2ccccc2OC)c1)c1ccccc1 (centres undefined)	.	.	?	-81*
Fc1ccccc1CSc1nc2ncc(Br)cc2[nH]1	13µM*	.	-2%	32
O=[N+]([O-])c1cccc(S(=O)(=O)NCCc2cccs2)c1	10µM*	17%	-10%	-35
CC1(c2ccccc2)NC(=O)N(CC(=O)Nc2cc(S(=O)(=O)N3CCOCC3)ccc2Cl)C1=O (centres undefined)	-2%	-22%	2%	?
Cc1ccc(C)c(NC(=O)Cn2cnc3nc4c(cc3c2=O)CCCC4)c1	.	.	.	35
Cc1ccc(OCC(=O)Nc2nc(-c3ccc(Br)cc3)ns2)cc1	.	.	.	26
O=C(N/N=C/c1c[nH]c2ccccc12)c1cc(-c2ccc(-c3ccccc3)cc2)n[nH]1	192%	?	-26%	-74*
CCCN(CCC)CCNC(=O)c1sc2nc3n(c(=O)c2c1C)CCCCC3	.	.	.	-17
NC(=O)c1cc(S(=O)(=O)N2CCCC2)ccc1OCCOc1ccccc1F	4%	?	23%	-2
Fc1ccc(Cn2nnnc2CN2CCN(C3CCCC3)CC2)cc1	0%	-2%	24%	18
CCCCn1c(=O)c2oc3ccccc3c2n(Cc2cccc(C)c2)c1=O	.	.	.	-22
Cc1nn(C(C)C)c(C)c1CN1CCC(C(=O)Nc2cccc(-c3cccc(F)c3)c2)CC1	-17%	?	10µM*	30
CC(=O)c1cccc(Nc2cc(C)nc3c(C)cc(C)cc23)c1	?	9.3µM*	-20%	-37
COc1cc(NC(=O)CN(C)S(=O)(=O)c2ccc3[nH]c4c(c3c2)CCCC4)cc(OC)c1OC	.	.	.	-4
O=c1[nH]c(=O)n([C@H]2C[C@H](O)[C@@H](CO)O2)cc1F	?	?	?	-67*
Cc1cc(O)ccc1Cl	-2%	2%	.	32
O=C(NCCc1ccccc1)c1cc(Sc2cccc(Cl)c2)nc2ccccc12	.	.	.	-10
Cc1n[nH]c(C)c1CCc1nc2c3ccccc3nc(SCC(=O)Nc3ccc(F)cc3)n2n1	.	.	.	-68*
Cc1ccc(C)c(CNC(=O)CCn2cccn2)c1	.	.	.	33
Oc1ccc(CNC2CCCCC2)cc1	.	12µM*	-7%	57
COC(=O)Cc1c(C)c2ccc3c(c2oc1=O)CN(Cc1ccccc1Cl)CO3	.	.	.	-18
CC(C)(C)OC(=O)N1CCC(c2c(C(=O)NCc3ccco3)cnn2-c2ccccc2Cl)CC1	.	.	.	0
Cc1nc2ccccc2nc1N1CCC(C)CC1	.	27%	-1%	-25
SMILES	Pf growth 96h	Pf growth 48h	HCV inhibitor	HCMV antiviral
COc1ccc(-c2c(C(=O)c3ccccc3)[nH]c(N)c2C(=O)c2ccccc2)cc1OC	.	.	.	-70*
CCCSc1ncc(Cl)c(C(=O)NCc2ccc(C)cc2)n1	.	.	.	28
Cc1ccc(-c2cn(-c3ccc(Cl)cc3)c(S(=O)(=O)CC(=O)Nc3ccccc3)n2)cc1	.	.	.	66
CN1CCC(OC(=O)COc2ccc(F)cc2)CC1	?	2%	30%	20
C/C=C(\C)C(=O)Nc1cccc(C2=NOC3(C2)C[C@H](C(N)=O)N(C(=O)C(c2ccccc2)c2ccccc2)C3)c1 (some centres undefined)	12µM*	9.3µM*	?	-13
COc1ccc2c(c1)c(CC(=O)Nc1c(C)cccc1C)c(C)n2C(=O)c1ccc(Cl)cc1	.	.	.	-17
Nc1nc(N)c2cc(CNc3ccc(Cl)c(Cl)c3)ccc2n1	.	.	.	-69*
COc1ccc(Nc2nc(-c3cccc(OC)c3O)nc3ccccc23)cc1	?	7.4µM*	5.6µM*	?
CCn1c(=O)n(CC)c2cc(NS(=O)(=O)c3ccccc3)ccc21	15%	9%	8%	165
COc1cc(C2c3cc4c(cc3OC(NNC(N)=O)C2C)OCO4)cc(OC)c1OC (centres undefined)	.	.	?	-86*
COc1ccc(C(C)=O)c(Oc2ccc(S(=O)(=O)N3CCOCC3)cn2)c1	?	8.3µM*	-1%	24
COc1ccc(C(=O)/C(C#N)=N/Nc2ccccc2[N+](=O)[O-])cc1	8%	26%	4%	-10
Cc1nc(NCc2ccco2)c2c3c(sc2n1)CCC3	-4%	-13%	-15%	-70*
O=C(Nc1cccc(Cl)c1)c1c(NC(=O)C(F)(F)F)sc2c1CCCC2	.	.	.	-105*
CCOCCn1c(=O)c2c(nc3n2CCN3c2ccc(C)c(C)c2)n(C)c1=O	6%	9%	.	14
Cc1c2cnn(CC(=O)N3CCCCC3)c(=O)c2c(C)n1Cc1ccc(Cl)cc1	.	.	.	-6
CC(C)CC(=O)N1CCN(Cc2ccc(Cl)cc2)CC1	?	93%	-8%	34
COc1ccc(CN(C2CCCC2)S(=O)(=O)c2ccc(-n3cnnn3)c(OC)c2)cc1OC	?	15µM*	-19%	33
O=C(NCc1ccncc1)c1cc(-c2ccc(Cl)cc2)oc1C(F)(F)F	8%	8%	11µM*	-27
COCCN(C(=O)C(F)(F)F)C(C(=O)NC1CCCCC1)c1ccco1 (centres undefined)	12µM*	-13%	15%	22
C=CCn1cc(/C=C/c2cc[n+](C)cc2)c2ccccc21	i	?	?	-96*
CCCC(=O)N1CCN(c2nc3ccccc3s2)CC1	268%	21%	?	?
O=C(OC1CCCCC1)c1ccc(NC(=O)C2CCCCC2)cc1	12µM*	.	25µM*	-12
CCN(C(=O)c1cccs1)c1nnc(-c2ccncc2)s1	5%[5.75 µM]	-104%	0%	-65*
O=[N+]([O-])c1ccc(N=Nc2ccc(O)c3ccccc23)cc1	.	.	10µM*	.
SMILES	Pf growth 96h	Pf growth 48h	HCV inhibitor	HCMV antiviral
COc1ccc(C2C=C(c3ccccc3)Nc3nc(NC(=O)/C=C/c4ccc(F)cc4)nn32)cc1 (centres undefined)	.	.	.	-11
Cc1ccnc(N2C(=O)c3ccccc3C2=O)c1	12µM*	-14%[0.00184 µM]	6%	-1
O=C(Nc1cccc(-c2csc(Nc3ccccc3)n2)c1)c1cc([N+](=O)[O-])cc(C(F)(F)F)c1	?	?	?	10
Cn1c(=O)oc2cc(S(=O)(=O)N3CCC(C(=O)N4CCN(c5ccccc5)CC4)CC3)ccc21	?	2%	5%	?
O=C(C1COc2ccccc2O1)N1CCN(c2ccc([N+](=O)[O-])cc2)CC1 (centres undefined)	.	.	22µM*	-13
COc1ccc(CNC(=O)c2ccc(CNS(=O)(=O)c3ccc(F)cc3)cc2)cc1	.	.	.	32
CCCCOc1ccc(CNC(=O)CN2CCSc3ccccc32)cc1	.	.	.	36
